# Screening results (PubChem BioAssay)
# T cruzi growth-1: T. cruzi intracellular proliferation inhibitors, primary screen, cell-based, beta-gal Tulahuen parasites, NIH3T3 host, luminescence; T. cruzi beta-gal in NIH3T3, GalScreen luminescence, 90 h; inhibition, % at 8.34 µM; 77,000 tested, 5.9% active; AID 624255, 2012;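 active = mean inhibition above about 93%, with at least 55% of replicates each passing it, limit read from the data, passing the limit was not always enough; inconclusive = only one of those two conditions holds; inactive = neither condition holds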
# C diff growth: C. difficile growth inhibitors, primary screen, HTS; Clostridium difficile clinical isolate growth, OD600, 24 h; hits give low values; growth activity, negative = inhibition, % at 16 µg/mL (by protocol); 86,000 tested, 0.25% active;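 active = mean growth activity at or below -80% and every replicate also at or below -80%; inconclusive = mean at or below -80% but some replicate above -80%; inactive = mean growth activity above -80%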;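 note: 0% = DMSO wells and -100% = levofloxacin 16 µg/mL wells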
# Pf Dd2 inh: P. falciparum Dd2 growth inhibitors, primary screen, SYBR Green fluorescence, single dose replicates; activity change, % at 10 µM; AID 1159554, 2015; 94,000 tested, 2.3% active; 72 h; hits give low values; in the data active = activity change below about -80%; inconclusive = no clear call, values can overlap the other calls
# T cruzi growth-2: T. cruzi intracellular proliferation inhibitors, confirmation, cell-based, NIH3T3 host, beta-gal parasite, luminescence, cherry-pick | shares compounds with T cruzi growth-1 | T. cruzi beta-gal in NIH3T3, GalScreen luminescence, 90 h | inhibition, % at 8.35 µM | 5,600 tested, 72% active | AID 651739, 2012;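 active = mean replicate inhibition above about 95% and at least 55% of replicates individually reaching it, limit read from the data; inconclusive = only one of the two criteria is met; inactive = neither criterion is met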
# T cruzi growth-3: inhibitors of intracellular T. cruzi replication, confirmation, NIH3T3 host cells, beta-gal parasites, cherry-pick, set 2; inhibition, % at 2.09 µM; AID 651740, 2012; T. cruzi beta-gal in NIH3T3, GalScreen luminescence, 90 h; shares compounds with T cruzi growth-1; 5,600 tested, 21% active;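 active = mean inhibition above about 95%, with at least 55% of replicates also reaching it, limit read from the data; inconclusive = meets just one of the two conditions; inactive = meets neither condition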;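 note: plate controls were neutral control median for no effect and positive control median for full effect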
# 3T3 cytotox: cytotoxicity in mouse NIH/3T3 fibroblasts, confirmation, cytotoxicity control for T. cruzi proliferation inhibitor project, cell-based, cherry-pick, single point | 5,600 tested, 14% active | cytotoxicity (signal decrease), % at 8.35 µM | shares compounds with T cruzi growth-1 | NIH/3T3 viability, CellTiter-Glo ATP luminescence, 90 h;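 active = mean signal decrease across replicates above about 35% based on untreated-well scatter, with enough replicates individually passing, limit read from the data; inconclusive = no rule stated though some were filed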;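 note: 0% = median of neutral control wells and 100% = median of positive control wells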
# 3T3 cytotox 2: NIH/3T3 fibroblast cytotoxicity, confirmation, cytotoxicity control, cell-based, cherry-pick, single point, set 2; shares compounds with T cruzi growth-1; NIH/3T3 viability, CellTiter-Glo ATP luminescence, 90 h; inhibition, % at 24.9 µM; 5,600 tested, 56% active; AID 651744, 2012;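 active = mean loss of cell viability signal at or above a set limit, and enough replicates individually reaching it; inconclusive = meets only the mean limit or only the replicate share; inactive = meets neither condition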;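 note: 0% = median of neutral control wells and 100% = median of positive control wells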
# Active calls of the source: *; ? = inconclusive; / = no result given; ! = repeats disagree. In the library only some 6.7% were active in any assay of this set; here they are far more common.
SMILES,T cruzi growth-1,C diff growth,Pf Dd2 inh,T cruzi growth-2,T cruzi growth-3,3T3 cytotox,3T3 cytotox 2
C[C@@H]1CN([C@H](C)CO)C(=O)c2cc(NC(=O)c3ccncc3)ccc2O[C@H]1CN(C)S(C)(=O)=O,-1.6,-7.1,19.3,/,/,/,/
O=C(C[C@H]1CC[C@@H]2[C@H](COC[C@H](O)CN2S(=O)(=O)c2ccc(Cl)cc2)O1)NCc1ccc(Cl)c(Cl)c1,73.6,/,-7.6,/,/,/,/
Cc1ccc(S(=O)(=O)Nc2ccc3c(c2)C(=O)N([C@@H](C)CO)C[C@@H](C)[C@@H](CN(C)C(=O)Cc2ccccc2)OCCCC[C@H](C)O3)cc1,78.0,/,-73.5,/,/,/,/
CC(C)NC(=O)N1[C@@H](C#N)[C@H](c2ccc(C#CC3CC3)cc2)[C@@H]1CO,104.4*,-8.8,-43.2,105.1*,?,3.3,57.5*
COc1ccc2c3c([nH]c2c1)[C@@H](CO)N(C(=O)c1cccc(F)c1)CC31CCN(S(=O)(=O)c2cccs2)CC1,/,-6.0,3.1,/,/,/,/
CNC(=O)C[C@H]1CC[C@H]2[C@H](COc3ccc(NC(=O)c4ccc(F)cc4)cc3C(=O)N2C)O1,19.2,-4.0,13.5,/,/,/,/
COc1cccc(-c2ccc([C@@H]3[C@@H](CO)N4CCCCN(S(=O)(=O)c5cccs5)C[C@H]34)cc2)c1,67.4,-0.5,-2.2,/,/,/,/
C[C@H]1CN([C@@H](C)CO)S(=O)(=O)c2ccc(C3=CCCCC3)cc2O[C@@H]1CN(C)Cc1ccncc1,121.3*,12.3,-61.7,95.8*,97.0*,53.0*,102.5*
CCCNC(=O)N1[C@@H](C#N)[C@H](c2ccc(C3=CCCCC3)cc2)[C@@H]1CO,103.5*,-22.3,-67.3,97.6*,106.8*,20.7,32.8*
Cc1cccc(-c2ccc([C@@H]3[C@@H](CO)N4CCCCN(S(=O)(=O)c5cccs5)C[C@@H]34)cc2)c1,115.0*,1.1,12.9,106.0*,32.3,44.3*,70.2*
COc1ccc([Si](C)(C)[C@H]2[C@H](CC(=O)N(CCO)Cc3ccccc3)O[C@@]3(C(=O)N(C)c4ccccc43)[C@@H]2C)cc1,/,6.6,/,/,/,/,/
CNC[C@@H]1Oc2c(NC(=O)NC(C)C)cccc2C(=O)N([C@@H](C)CO)C[C@@H]1C,-5.9,4.8,9.5,/,/,/,/
C/C=C/c1ccc([C@H]2[C@H]3CN(C(=O)Nc4ccc(OC)cc4)CCCCN3[C@H]2CO)cc1,41.7,-0.1,-15.8,/,/,/,/
CO[C@H](CN(C)S(=O)(=O)c1ccc(F)cc1)[C@H](C)CN(Cc1ccccc1Cl)[C@H](C)CO,52.8,/,-44.9,/,/,/,/
C[C@@H]1CCCCO[C@@H](CN(C)S(=O)(=O)c2cccs2)[C@@H](C)CN([C@@H](C)CO)C(=O)c2cc(NC(=O)Nc3ccc4c(c3)OCO4)ccc2O1,40.6,7.6,-66.7,/,/,/,/
CC(C)CC#Cc1ccc2c(c1)O[C@H](CN(C)C(=O)c1cnccn1)[C@@H](C)CN([C@H](C)CO)S2(=O)=O,/,-3.1,-12.2,/,/,/,/
CC=Cc1ccc2n(c1=O)C[C@H]1[C@H](CO)[C@@H](C(=O)NCc3ccccn3)[C@@H]2N1CCC (mixture of isomers),108.3*,-6.6,-0.7,109.8*,20.8,-4.6,4.5
C[C@H](CO)N1C[C@H](C)[C@@H](CN(C)Cc2ccc(Cl)c(Cl)c2)Oc2ccc(NC(=O)Cc3ccccc3)cc2C1=O,107.5,4.3,-13.1,/,/,/,/
C[C@@H]1CCCCO[C@H](CN(C)C(=O)Cc2ccccc2)[C@H](C)CN([C@@H](C)CO)C(=O)c2cc(NC(=O)Cc3ccccc3)ccc2O1,38.7,-7.7,-63.3,/,/,/,/
COc1ccccc1-c1cnc2c(c1)C(=O)N([C@H](C)CO)C[C@@H](C)[C@@H](CN(C)C(C)=O)O2,98.7*,-3.2,43.8,?,42.4,15.7,23.9
C[C@H](CO)N1C[C@H](C)[C@@H](CN(C)C(=O)Cc2ccncc2)Oc2cc(C#CC3CCCC3)ccc2S1(=O)=O,121.9*,2.2,-84.7*,107.5*,87.3,0.5,?
C[C@H]1CN([C@@H](C)CO)S(=O)(=O)c2ccc(-c3cncnc3)cc2O[C@@H]1CN(C)Cc1cncnc1,25.3,-3.7,47.8,/,/,/,/
OC[C@@H]1[C@H](c2ccc(C3=CCCC3)cc2)[C@@H](CNC2CCCC2)N1CC1CC1,/,41.6,-90.7*,/,/,/,/
O=C(C[C@@H]1CC[C@@H]2[C@H](COC[C@@H](O)CN2Cc2ccc3c(c2)OCO3)O1)Nc1ccc(-c2ccccc2)cc1,102.2*,63.5,-45.6,97.1*,94.7,36.3*,50.8*
CCCN1C[C@H](C)[C@H](OC)CN(C)C(=O)c2cc(NC(=O)C3CCC3)ccc2OC[C@H]1C,-51.5,-6.4,-1.1,/,/,/,/
SMILES,T cruzi growth-1,C diff growth,Pf Dd2 inh,T cruzi growth-2,T cruzi growth-3,3T3 cytotox,3T3 cytotox 2
O=C(NC1CCCC1)N[C@@H]1CC[C@H](CC(=O)N2CCOCC2)O[C@@H]1CO,/,-1.7,-0.5,/,/,/,/
COc1ccccc1C#Cc1ccc2c(c1)O[C@H](CN(C)Cc1ccncc1)[C@H](C)CN([C@@H](C)CO)S2(=O)=O,130.2,-4.8,-74.7,/,/,/,/
COc1cccc(S(=O)(=O)Nc2ccc3c(c2)OC[C@@H](C)N(Cc2ccccc2F)C[C@@H](C)[C@@H](OC)CN(C)C3=O)c1,?,/,33.0,/,/,/,/
C[C@H](CO)N1C[C@H](C)[C@H](CN(C)CC2CC2)OCCCC[C@H](C)Oc2ccc(NC(=O)C3CCCCC3)cc2C1=O,/,10.6,-73.1,/,/,/,/
CCCC(=O)Nc1ccc2c(c1)C(=O)N(C)C[C@@H](OC)[C@H](C)CN(Cc1cccc(F)c1)[C@H](C)CO2,-10.7,/,-41.3,/,/,/,/
Cc1ccc(-c2ccc3c(c2)O[C@H](CN(C)Cc2ccc(C(=O)O)cc2)[C@H](C)CN([C@H](C)CO)S3(=O)=O)cc1,18.3,-1.9,-14.5,/,/,/,/
COc1ccc(C(=O)Nc2ccc3c(c2)C(=O)N(C)C[C@H](OC)[C@@H](C)CN(C(C)=O)[C@@H](C)CO3)cc1,21.9,/,7.6,/,/,/,/
COc1ccc2c3c([nH]c2c1)[C@H](CO)N(C(=O)C1CCCC1)CC31CN(C(=O)c2ccncc2)C1,/,-9.1,-43.7,/,/,/,/
O=C(NCc1ccncc1)[C@@H]1[C@@H](CO)[C@@H]2Cn3c(ccc(-c4cccnc4)c3=O)[C@@H]2N1C(=O)C1CC1,7.0,0.5,8.2,/,/,/,/
C[C@@H]1CCCCO[C@H](CN(C)Cc2ccncc2)[C@H](C)CN([C@H](C)CO)C(=O)c2cc(NC(=O)CCC(F)(F)F)ccc2O1,96.1*,-0.3,24.6,43.8,0.2,-5.5,9.6
C[C@@H]1CN([C@H](C)CO)C(=O)c2cc(NS(=O)(=O)c3ccc(Cl)cc3)ccc2O[C@@H]1CN(C)S(=O)(=O)c1cn(C)cn1,85.1,-6.3,16.8,/,/,/,/
C[C@@H]1CN([C@H](C)CO)C(=O)c2cc(NC(=O)Cc3ccccc3)ccc2O[C@H]1CN(C)Cc1ccc(C(=O)Nc2ccccc2N)cc1,66.0,-6.8,-51.4,/,/,/,/
